# From PubChem BioAssay
# The list is not random: actives were taken first. Their share in the collection is about 2.2%.
# PAX8 inh HTS = inhibitors of PAX8 transcriptional activity in RMG-I cells; RMG-I TPO-luciferase reporter, SteadyGlo, 24 h; inhibition, % at 12.6 µM; 360,000 tested, 1.2% active;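 active means mean replicate inhibition at least 60% with every replicate also reaching 60%; inconclusive means only one of the two criteria is met; inactive means mean below 60% and not all replicates reaching 60%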;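 further: luciferase light reporting Pax8 driven TPO promoter activity; plate controls were median of neutral control wells for no effect and mitoxantrone controls for full effect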
# TRPM1 prom inh = inhibitors of MITF-driven TRPM1 promoter in melanoma cells; AID 488899; inhibition, % at 12.5 µM; 330,000 tested, 0.83% active; SK-MEL-5 TRPM1 promoter luciferase, 24 h;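 active means mean inhibition across replicates of 60% or more, whatever share of single replicates reaches that level; inconclusive means some that reach 60%, reason not given; inactive means mean inhibition across replicates below 60%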
# Shn3 inh set2 = Schnurri-3 reporter inhibition in Clone20 osteoblasts; AID 588674; 360,000 tested, 0.52% active; Clone20 osteoblast Shn3 3'UTR firefly luciferase, 24 h; inhibition, % at 12.5 µM;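 active means mean inhibition of at least 75% with every replicate also reaching 75%; inconclusive means mean inhibition at least 75% but some replicate below; inactive means mean inhibition below 75%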;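 further: 0% = median of neutral control wells and 100% = pilot-screen positive control compound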
# LGR2 inh = Drosophila LGR2 receptor signaling inhibition | HEK293 LGR2, CRE-luciferase, bursicon-stimulated, 4 h | inhibition, % at 9.99 µM | 380,000 tested, 0.35% active;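 active means drop in luminescence signal, shown as inhibition above about 50% in the replicate tests, limit read from the data, passing the limit was not always enough; inconclusive means probably only some replicates passing the limit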;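 further: agonist challenge used bursicon conditioned medium at about half maximal strength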
# LMP1 NFkB inh = Epstein-Barr LMP1 NF-kappaB reporter inhibition. inhibition, % at 12.5 µM. 350,000 tested, 0.69% active. LMP1-induced NF-kappaB luciferase reporter cells, luminescence; in the data active means inhibition above about 41%; inconclusive means no clear call, values can overlap the other calls;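 further: 0% = neutral control wells and 100% = reference inhibitor control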
# EWS-Fli block = blocks EWS/Fli oncoprotein-driven transcription; AID 651661; inhibition, % at 12.6 µM; A673 NR0B1-luciferase reporter, viability-normalised; 350,000 tested, 0.67% active;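 active means mean inhibition of at least 50% after viability correction, with every replicate also passing that limit; inconclusive means mean reaches 50% but only one of two replicates passes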;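 further: firefly luciferase signal divided by Alamar Blue viability fluorescence both relative to DMSO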
# * marks the source's active call; other numbers are inactive results; ? = inconclusive; . = not tested or not shown.
SMILES,PAX8 inh HTS,TRPM1 prom inh,Shn3 inh set2,LGR2 inh,LMP1 NFkB inh,EWS-Fli block
Cc1cccc(N2CCN(C(=O)c3ccc4[nH]c(C)c(C)c4c3)CC2)c1C,29,28,1,-10,21,54*
O=C(C[C@H]1C[C@H]2c3cc(NC(=O)c4ccc5c(c4)OCO5)ccc3O[C@H]2[C@H](CO)O1)NCCN1CCCCC1,-15,.,.,-11,.,-35
Cc1noc(C)c1NC(=O)N(C)C[C@@H]1OCCCC[C@H](C)Oc2ccc(NC(=O)Cc3ccccc3)cc2C(=O)N([C@@H](C)CO)C[C@@H]1C,.,.,.,-7,.,-3
CCCCCCCC(=O)Nc1ccc(C(=O)N/N=C/c2cccc([N+](=O)[O-])c2)cc1,18,72*,39,.,-58,.
COCC(=O)Nc1ccc2c(c1)OC[C@@H](C)N(Cc1cc(F)ccc1F)C[C@H](C)[C@@H](OC)CN(C)C2=O,6,.,.,7,.,-1
O=C(COc1ccccc1[N+](=O)[O-])Nc1ccc(NC(=O)c2cc3ccccc3o2)cc1,-8,15,-3,-1,3,-6
O=C(NCc1cccnc1)/C(=C\c1ccc(-c2ccc(Cl)c(Cl)c2)o1)S(=O)(=O)c1ccccc1,91*,90*,98*,103*,87*,40
CC(C)(C)n1nnnc1C(c1ccc(F)cc1)N(Cc1ccc(F)cc1)Cc1ccco1 (configuration not stated),33,13,18,.,0,.
CN(C)c1cccc(C(=O)Nc2cc(C(F)(F)F)ccc2-n2cnc3ccccc32)c1,81*,-4,-21,.,-7,8
CO[C@H]1CN(C)C(=O)c2cc(NC(=O)NC(C)C)ccc2OC[C@H](C)N(C)C[C@H]1C,.,.,.,-15,.,-9
C[C@H]1CN([C@@H](C)CO)C(=O)c2cc(NC(=O)Cc3ccccc3)ccc2O[C@H]1CN(C)CC1CCCCC1,-4,.,.,-7,.,11
CN1CCN(CCNC(=O)c2ccc3nc(-c4ccc(F)cc4)c(-c4ccc(F)cc4)nc3c2)CC1,-1,89*,-3,-2,-5,19
Nc1nc(=S)[nH]c2c1C1(CCCC1)Cc1ccccc1-2,29,7,-7,.,-17,.
CCCNC(=O)CSCc1nc(-c2ccc(SC)cc2)oc1C,-3,-14,-28,-16,3,18
Cc1ccc(Nc2nc(N)nc(CCl)n2)cc1,105*,-40,-98,-46,-35,71*
CCN1CCN(Cc2ccc(NC(=O)c3cc(NC(=O)c4cncc(-c5cccs5)c4)cc(OC)c3)cc2C(F)(F)F)CC1,51,.,98*,30,-7,64*
C/C(=N/NC(=O)c1ccc2nc[nH]c2c1)c1cccs1,-86,-49,-14,.,52*,-8
CC1=NOC(=O)/C1=C\c1ccc(-c2cc(Cl)ccc2Cl)o1,.,99*,94*,.,14,.
CC1CC(C)CN(S(=O)(=O)c2ccc(NC(=O)c3ccc(=O)[nH]c3)cc2)C1 (configuration not stated),39,29,-4,0,-1,64*
CCOC(=O)C(=Cc1cc(=O)c(OC)co1)C(=O)OCC,22,98*,20,?,23,70*
O=C(Cc1ccncc1)NCC[C@@H]1CC[C@H](NC(=O)C2CC2)[C@H](CO)O1,-3,.,.,6,.,-5
COc1ccc(C2C(O)C(c3c[nH]c4ccccc34)=NN2C(=O)CCl)cc1 (configuration not stated),117*,98*,96*,23,-19,62*
NC(N)=N/N=C/c1ccccc1,.,-7,-13,.,-10,.
O=C(/C=C/c1ccc([N+](=O)[O-])cc1)c1ccccc(=O)c1O,7,69*,59,46,19,61*
O=C(NCc1cccc(Cl)c1)c1cc(COc2ccc3ncccc3c2)on1,-20,16,?,.,8,-3
SMILES,PAX8 inh HTS,TRPM1 prom inh,Shn3 inh set2,LGR2 inh,LMP1 NFkB inh,EWS-Fli block
CCOCc1c(C(=O)NC2=Nc3ccccc3NC(CC)=C2C(=O)OCC)oc2ccccc12,80*,1,39,39,10,-8
C[C@H](CO)N1C[C@H](C)[C@H](CN(C)C(=O)Nc2ccccc2)Oc2ncc(C#CC3CCCCC3)cc2C1=O,9,.,.,13,.,4
C[C@H]1CCCCO[C@H](CN(C)S(=O)(=O)c2cccs2)[C@@H](C)CN([C@@H](C)CO)C(=O)c2cc(NC(=O)Nc3ccc(F)cc3)ccc2O1,-10,.,.,-10,.,10
CCCCCOC(=O)c1[nH]c2c(c1C)C(=O)CC(c1ccco1)C2 (configuration not stated),.,47,92*,.,7,.
COc1ccc(-c2csc3ncnc(NCCN4CCOCC4)c23)cc1,.,1,22,.,46*,.
CCOc1cccc(C(=O)Nc2cccc(-c3nnc(-c4ccccc4)o3)c2)c1,.,-26,14,0,7,-24
Cc1csc(N=Nc2ccc(N(C)C)cc2)[n+]1[O-],68*,.,5,75*,55*,-14
